Measurements from PubChem BioAssay (NCATS).
Inconclusive results are not listed. Where a call stands in place of a potency, no number is given. Unmarked numbers belong to inactive results. Active and inactive are the calls of the source. Unless noted, calls follow the shape of the dose curve; as a rule, active = well fitted curve in the direction sought with a large enough effect; inconclusive = small, poorly fitted or top-dose-only effect, or another doubt; inactive = no such curve, though single readings can be large; an effect the other way counts as inactive or inconclusive.

How the values were obtained:
[1] = qHTS for Inhibitors of Plasmodium falciparum (CP250) proliferation (AID 504320); also: potency is read from the fitted curve at half-maximal effect; settings: P. falciparum CP250 in erythrocytes, SYBR Green DNA, 72 h; series mostly up to 6.7 µM
Summary of the method: (§1)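 Parasite growth measured as SYBR Green DNA fluorescence (ex 485, em 535 nm) after overnight lysis following 72 h culture at 37 °C, 0.3% parasitemia, 2.5% hematocrit. Values normalized against DMSO and 0.29 uM artemisinin controls, with plate-stack correction.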

[2] = molecular target: Atrial natriuretic peptide receptor 1 (Homo sapiens) (UniProt P16066); experiment: Natriuretic polypeptide receptor (hNpr1) antagonism - Pilot CMLD screen (AID 1347052; calls by dose curve;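 also: cGMP level read as GloSensor luciferase luminescence after agonist stimulation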; also: potency is read from the fitted curve at half-maximal effect;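 as to activity change, negative = inhibition: HEK293 cells with hNpr1 stimulated by hNppA peptide at 0.1 nM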); settings: HEK293 hNpr1 GloSensor cGMP luminescence, ANP-stimulated; series mostly up to 9.22 µM
Sequence of Atrial natriuretic peptide receptor 1 (Homo sapiens) (P16066 whole entry, looked up): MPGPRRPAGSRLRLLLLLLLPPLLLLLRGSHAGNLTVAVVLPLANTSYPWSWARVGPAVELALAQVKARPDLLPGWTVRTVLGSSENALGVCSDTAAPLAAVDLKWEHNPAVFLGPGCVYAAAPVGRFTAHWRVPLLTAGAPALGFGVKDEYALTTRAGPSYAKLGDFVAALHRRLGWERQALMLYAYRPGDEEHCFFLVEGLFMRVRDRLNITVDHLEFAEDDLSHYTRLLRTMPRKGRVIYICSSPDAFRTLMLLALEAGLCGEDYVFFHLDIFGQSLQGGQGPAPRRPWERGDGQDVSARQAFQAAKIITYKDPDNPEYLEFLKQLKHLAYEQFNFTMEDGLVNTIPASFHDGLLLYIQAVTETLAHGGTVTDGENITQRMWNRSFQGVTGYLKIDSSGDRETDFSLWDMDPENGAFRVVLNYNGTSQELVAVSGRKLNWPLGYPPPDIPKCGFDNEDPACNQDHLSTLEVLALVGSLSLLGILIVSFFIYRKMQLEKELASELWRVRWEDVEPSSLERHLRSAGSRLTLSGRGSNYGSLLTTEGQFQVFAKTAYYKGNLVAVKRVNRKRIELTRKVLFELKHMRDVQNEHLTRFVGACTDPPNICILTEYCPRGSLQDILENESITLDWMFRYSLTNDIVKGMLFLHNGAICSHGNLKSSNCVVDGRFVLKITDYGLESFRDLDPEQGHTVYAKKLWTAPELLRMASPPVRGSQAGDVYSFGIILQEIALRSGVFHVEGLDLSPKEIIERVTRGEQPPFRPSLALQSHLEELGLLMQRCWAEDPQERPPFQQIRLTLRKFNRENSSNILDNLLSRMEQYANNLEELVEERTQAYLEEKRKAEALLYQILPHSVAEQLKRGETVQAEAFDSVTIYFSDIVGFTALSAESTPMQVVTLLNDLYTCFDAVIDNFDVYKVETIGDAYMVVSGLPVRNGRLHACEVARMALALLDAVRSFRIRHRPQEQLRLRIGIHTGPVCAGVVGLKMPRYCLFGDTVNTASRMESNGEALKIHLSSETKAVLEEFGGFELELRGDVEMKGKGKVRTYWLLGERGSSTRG

[3] = qHTS for Inhibitors of Plasmodium falciparum (HB3) proliferation (AID 504318); also: nearly all actives have a fitted effect of over 60% in size; also: potency is read from the fitted curve at half-maximal effect; settings: P. falciparum HB3 in erythrocytes, SYBR Green DNA, 72 h; series mostly up to 7.21 µM
Summary of the method: as §1

[4] = molecular target: Cytochrome P450 3A4 (Homo sapiens) (UniProt P08684); experiment: qHTS Assay for Inhibitors and Substrates of Cytochrome P450 3A4 (AID 884); settings: recombinant CYP3A4, Luciferin-PPXE luminescence; series mostly up to 57.1 µM; also: nearly all actives have a fitted effect of over 50% in size
Sequence of Cytochrome P450 3A4 (Homo sapiens) (P08684 whole entry, looked up): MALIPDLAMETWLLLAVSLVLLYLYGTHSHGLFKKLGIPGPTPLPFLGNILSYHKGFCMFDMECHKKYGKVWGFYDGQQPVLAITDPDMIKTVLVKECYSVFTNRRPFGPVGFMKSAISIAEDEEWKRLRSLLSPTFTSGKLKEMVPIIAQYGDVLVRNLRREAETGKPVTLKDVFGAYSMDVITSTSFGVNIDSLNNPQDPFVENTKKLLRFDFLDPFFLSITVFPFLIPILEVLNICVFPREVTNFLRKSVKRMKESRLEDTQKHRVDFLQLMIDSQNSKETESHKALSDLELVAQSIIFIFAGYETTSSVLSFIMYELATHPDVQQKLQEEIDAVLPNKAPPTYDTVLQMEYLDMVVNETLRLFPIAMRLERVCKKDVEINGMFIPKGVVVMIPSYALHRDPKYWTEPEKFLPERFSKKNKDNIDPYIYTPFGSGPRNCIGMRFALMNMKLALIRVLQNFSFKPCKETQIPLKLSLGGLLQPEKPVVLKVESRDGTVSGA
Summary of the method: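 Luminescent readout of luciferin produced by CYP3A4 (20 nM) dealkylation of Luciferin-PPXE, 25 uM (its KM). NADPH-driven reaction ran 60 min at RT after 10 min compound preincubation; data scaled to 57 uM ketoconazole as 100% inhibition.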

[5] = molecular target: Cytochrome P450 2D6 (Homo sapiens) (UniProt P10635); experiment: qHTS Assay for Inhibitors and Substrates of Cytochrome P450 2D6 (AID 891); settings: recombinant CYP2D6, luciferin-ME EGE luminescence; series mostly up to 57.1 µM;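 also: luciferin methyl ether substrate demethylated by CYP2D6 with NADPH regeneration; nearly all actives have a fitted effect of over 60% in size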
Sequence of Cytochrome P450 2D6 (Homo sapiens) (P10635 whole entry, looked up): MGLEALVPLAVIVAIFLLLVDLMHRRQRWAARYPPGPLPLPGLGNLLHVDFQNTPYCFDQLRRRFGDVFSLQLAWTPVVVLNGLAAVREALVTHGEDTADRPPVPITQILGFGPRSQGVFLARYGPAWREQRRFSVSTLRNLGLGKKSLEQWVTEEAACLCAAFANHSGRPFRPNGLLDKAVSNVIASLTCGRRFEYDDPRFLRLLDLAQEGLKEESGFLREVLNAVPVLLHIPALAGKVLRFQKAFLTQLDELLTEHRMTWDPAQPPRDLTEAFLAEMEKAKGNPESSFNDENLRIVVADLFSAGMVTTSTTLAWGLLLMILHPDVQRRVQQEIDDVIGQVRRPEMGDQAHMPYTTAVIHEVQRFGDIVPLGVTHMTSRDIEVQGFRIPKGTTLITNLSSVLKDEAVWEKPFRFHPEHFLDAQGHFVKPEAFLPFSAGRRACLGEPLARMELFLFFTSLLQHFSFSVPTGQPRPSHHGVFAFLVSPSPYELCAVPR
Summary of the method: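 Luminescent read-out of luciferin formed by 5 nM human CYP2D6 demethylating 30 uM Luciferin-ME EGE (Km level) over 60 min at room temperature after NADPH regeneration addition. Data normalized to full inhibition by 1.43 uM quinidine.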

[6] = molecular target: Cytochrome P450 2C19 (Homo sapiens) (UniProt P33261); experiment: qHTS Assay for Inhibitors and Substrates of Cytochrome P450 2C19 (AID 899); settings: recombinant CYP2C19, luciferin-H EGE luminescence; series mostly up to 57.1 µM; also: nearly all actives have a fitted effect of over 60% in size
Sequence of Cytochrome P450 2C19 (Homo sapiens) (P33261 whole entry, looked up): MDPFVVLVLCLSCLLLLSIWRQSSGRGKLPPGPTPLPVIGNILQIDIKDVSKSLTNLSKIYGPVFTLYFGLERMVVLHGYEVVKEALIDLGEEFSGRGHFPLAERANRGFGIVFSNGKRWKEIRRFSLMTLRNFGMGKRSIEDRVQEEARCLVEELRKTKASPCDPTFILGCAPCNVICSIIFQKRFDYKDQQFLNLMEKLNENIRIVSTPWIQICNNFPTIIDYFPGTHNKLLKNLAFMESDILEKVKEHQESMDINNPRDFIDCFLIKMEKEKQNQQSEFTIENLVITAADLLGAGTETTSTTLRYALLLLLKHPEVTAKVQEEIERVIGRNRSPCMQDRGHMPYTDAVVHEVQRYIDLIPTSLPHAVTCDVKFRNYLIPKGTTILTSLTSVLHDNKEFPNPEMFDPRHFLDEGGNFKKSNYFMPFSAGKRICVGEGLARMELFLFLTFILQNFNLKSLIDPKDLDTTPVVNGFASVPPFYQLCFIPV
Summary of the method: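 NADPH-dependent conversion of Luciferin-H EGE (10uM, at KM) by 5nM enzyme in 50mM KPO4, 60 min at 37C following 10 min compound preincubation. Stopped with luciferin detection buffer; luminescence read after 20 min.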

## C[C@@H]1CC[C@H]2C(=O)N(CC3CCCCC3)C[C@H](O)CN2[C@@H]1c1ccc(Br)cc1
[1]
  Potency: inactive
[2]
  Potency: inactive

## C=CCN1c2ccccc2[C@]23CCC(=O)N(Cc4cc(OC)c(OC)c(OC)c4)C2=NC(C(=O)OC)=C(C(=O)OC)[C@H]13
[1]
  Potency: inactive
[2]
  Potency: inactive

## CCOC(=O)CCN1C(=O)[C@@H]2[C@H]3[C@H](O)[C@H](O)CC(=NOCc4ccccc4)[C@@H]3CC[C@H]2C1=O
[1]
  Potency: inactive
[2]
  Potency: inactive

## O=C1N(CC2CC2)c2cccc(Br)c2[C@@]12O[C@H](COc1ccccc1)CC1=CCCC12 (stereo partly specified)
[1]
  Potency: inactive
[2]
  Potency: inactive

## COC(=O)c1ccc(CN2C(=O)[C@@]3(CC(C)=CC[C@@H](COc4ccccc4)O3)c3c(Br)cccc32)cc1
[3]
  Potency: 1.51 µM (active)
[2]
  Potency: inactive

## COC(=O)C1=C(C(=O)OC)[C@@H]2N(C)c3ccccc3[C@@]23C[C@@H](CO)N(C(=O)NC2CCCC2)C3=N1
[3]
  Potency: 1.9 µM (active)
[2]
  Potency: inactive

## CC(C)(C)c1ccc(O[C@@H]2[C@H](O)CO[C@@H]2C=CC#Cc2ccccc2)cc1
[1]
  Potency: inactive
[2]
  Potency: inactive

## COC1=C[C@H](C(=O)N[C@H]2CCCC[C@H]2NC(C)=O)[C@@]2(C)Cc3ccccc3[C@@H]2CC1=O
[1]
  Potency: inactive
[2]
  Potency: inactive

## O=C1C2=C(C(=O)c3ccccc31)[C@H]1O[C@](c3ccsc3)(Cc3ccccc31)O2
[3]
  Potency: 1.9 µM (active)
[2]
  Potency: inactive

## CC1=CC[C@@H](COc2ccccc2)O[C@@]2(C1)C(=O)N(Cc1ccccc1C(F)(F)F)c1cccc(Br)c12
[3]
  Potency: 1.69 µM (active)
[2]
  Potency: inactive

## O=C1N(Cc2ccc(Br)cc2)c2cccc(Br)c2[C@@]12O[C@H](COc1ccccc1)CC1=CCCC12 (stereo partly specified)
[1]
  Potency: inactive
[2]
  Potency: inactive

## FC(F)(F)c1cc(NC(=S)Nc2ccc3ccccc3c2)cc(C(F)(F)F)c1
[3]
  Potency: 2.13 µM (active)
[2]
  Potency: inactive

## COc1ccc2c(c1)C[C@@H](C)O[C@]21C(=O)Nc2ccccc21
[3]
  Potency: inactive
[1]
  Potency: inactive
[2]
  Potency: inactive

## C#CCN1C(=O)[C@]2(O[C@H](COc3ccccc3)CC3=CCCC32)c2c(Br)cccc21 (stereo partly specified)
[3]
  Potency: inactive
[2]
  Potency: inactive

## COc1ccc(O[C@H]2C=C[C@@H](c3ccccc3)O[C@H]2COC(=O)CCC(C)=NOCC[C@@H]2C=C[C@H](OC(C)=O)[C@@H](COC(C)=O)O2)cc1
[3]
  Potency: inactive
[1]
  Potency: inactive
[2]
  Potency: inactive

## COc1cccc([C@H]2Oc3ccc(OC)cc3C(=NO[C@H](C)CN3CCCc4nc(C)c(C)cc43)[C@H]2O)c1
[3]
  Potency: inactive
[1]
  Potency: inactive
[2]
  Potency: inactive

## COC(=O)C1=C(C)N(Cc2ccccc2)C(=NCCc2c[nH]c3ccccc23)NC1c1cccc(F)c1 (stereo unspecified)
[3]
  Potency: inactive
[1]
  Potency: inactive
[2]
  Potency: inactive

## CCC=CC[C@@]1(C(=O)OC)C=C[C@@H](C)[C@H](c2ccccc2Br)N1C(=O)C(F)(F)F
[1]
  Potency: inactive
[2]
  Potency: inactive

## CCN1C(=NCCc2ccccn2)NC(c2cccs2)C(C(=O)OC)=C1C (stereo unspecified)
[3]
  Potency: inactive
[1]
  Potency: inactive
[2]
  Potency: inactive

## O=C(NC(CC1=CCCCC1)c1ccc2ccccc2c1)C(F)(F)F (stereo unspecified)
[3]
  Potency: inactive
[1]
  Potency: inactive
[2]
  Potency: inactive

## CCc1cc2c(nc1CC)CCN(CCC(C)=NO[C@H](C)c1cn([C@H](CO)Cc3ccccc3)nn1)C2
[1]
  Potency: inactive
[2]
  Potency: inactive

## C[C@H]1CC[C@H]2C(=O)O[C@H](COc3ccc(C(C)(C)C)cc3)CN2[C@H]1c1ccc(Br)cc1
[3]
  Potency: 3.29 µM (active)
[2]
  Potency: inactive

## O=C1N(Cc2ccc(F)cc2)c2ccccc2[C@@]12O[C@H](COc1ccccc1)CC1CCCC12 (stereo partly specified)
[3]
  Potency: inactive
[1]
  Potency: inactive
[2]
  Potency: inactive

## CC(C)=CCN1C(=O)[C@]2(O[C@H](COc3ccccc3)CC3=C2CCC3)c2ccccc21
[3]
  Potency: 1.69 µM (active)
[2]
  Potency: inactive

## CCN1C(N(C)CCc2c[nH]c3ccccc23)=NC(c2cccc(C(F)(F)F)c2)C(C(=O)OC)=C1C (stereo unspecified)
[3]
  Potency: inactive
[1]
  Potency: inactive
[2]
  Potency: inactive

## Oc1c(CN2CCOCC2)cc2c(c1-c1c(O)c(CN3CCOCC3)cc3c1CCCC3)CCCC2
[1]
  Potency: inactive
[2]
  Potency: inactive

## COC(=O)N1C2CC(=O)O[C@H]3c4cc5c(cc4[C@]1(C)[C@@]3(Br)c1ccccc12)OCO5
[1]
  Potency: 1.51 µM (active)
[2]
  Potency: inactive

## CC(C)(C)OC(=O)C1=NOC2(C=CC(=O)C=C2)C1
[4]
  activity change, negative = inhibition: -24.2% [at 11.4 µM]
[5]
  activity change, negative = inhibition: -10.1% [at 11.4 µM]
[6]
  activity, negative = inhibition: 0.0773% [at 11.4 µM]
[3]
  Potency: inactive
[1]
  Potency: inactive
[2]
  Potency: 0.376 µM (active)

## C=CCCCC=C(C)[C@H](OCc1ccc(OC)cc1)[C@H](CCC=C(C)C(N)=O)OC
[1]
  Potency: inactive
[2]
  Potency: inactive

## COC(=O)C1=C(C(=O)OC)[C@@H]2N(C)c3ccccc3[C@@]23C[C@@H](C(=O)OC)N(C(=O)NC2CCCC2)C3=N1
[3]
  Potency: inactive
[1]
  Potency: inactive
[2]
  Potency: inactive

## c1ccc(CNc2oc(-c3ccccc3)nc2-c2cccc3ccccc23)cc1
[3]
  Potency: 3.29 µM (active)
[2]
  Potency: inactive

## C#CCN1C(=O)[C@]2(O[C@H](COc3ccccc3)CC3=C2CCC3)c2ccccc21
[1]
  Potency: inactive
[2]
  Potency: inactive

## COc1cccc([C@H]2NC(=O)CC=C[C@H](C)[C@@H](c3cccc(OC)c3)NC(=O)CC=C[C@H]2C)c1
[1]
  Potency: inactive
[2]
  Potency: inactive

## C=CC[C@@]1(c2ccccc2)Oc2ccccc2-c2nc3ccccc3nc21
[1]
  Potency: inactive
[2]
  Potency: inactive

## C[C@@H]1C=CCC(=O)N[C@@H](c2cccc(Br)c2)[C@H](C)C=CCC(=O)N[C@@H]1c1cccc(Br)c1
[1]
  Potency: inactive
[2]
  Potency: inactive

## CCC(C)CN1C(=O)NC(CCc2ccccc2)C(C(C)=O)=C1C (stereo unspecified)
[1]
  Potency: inactive
[2]
  Potency: inactive

## C[C@@H]1[C@@H](c2ccccc2)c2cc3ccccc3nc2-c2nc3ccccc3cc2[C@H]1C(=O)N1CCCC1
[1]
  Potency: inactive
[2]
  Potency: inactive

## COc1cc2c(cc1OC)[C@@H]1O[C@](c3ccsc3)(C2)Oc2cc(C)n(Cc3ccccc3)c(=O)c21
[1]
  Potency: inactive
[2]
  Potency: 0.531 µM (active)

## COC(=O)c1ccc(CN2C(=O)[C@@]3(CC(C)=C[C@@H](COc4ccccc4)O3)c3ccccc32)cc1
[1]
  Potency: inactive
[2]
  Potency: inactive
